These results are taken from the supplement of paper PMC11001985.

Unmarked numbers belong to inactive results.

Chain of UniProt Q15149 (Q15149 whole entry): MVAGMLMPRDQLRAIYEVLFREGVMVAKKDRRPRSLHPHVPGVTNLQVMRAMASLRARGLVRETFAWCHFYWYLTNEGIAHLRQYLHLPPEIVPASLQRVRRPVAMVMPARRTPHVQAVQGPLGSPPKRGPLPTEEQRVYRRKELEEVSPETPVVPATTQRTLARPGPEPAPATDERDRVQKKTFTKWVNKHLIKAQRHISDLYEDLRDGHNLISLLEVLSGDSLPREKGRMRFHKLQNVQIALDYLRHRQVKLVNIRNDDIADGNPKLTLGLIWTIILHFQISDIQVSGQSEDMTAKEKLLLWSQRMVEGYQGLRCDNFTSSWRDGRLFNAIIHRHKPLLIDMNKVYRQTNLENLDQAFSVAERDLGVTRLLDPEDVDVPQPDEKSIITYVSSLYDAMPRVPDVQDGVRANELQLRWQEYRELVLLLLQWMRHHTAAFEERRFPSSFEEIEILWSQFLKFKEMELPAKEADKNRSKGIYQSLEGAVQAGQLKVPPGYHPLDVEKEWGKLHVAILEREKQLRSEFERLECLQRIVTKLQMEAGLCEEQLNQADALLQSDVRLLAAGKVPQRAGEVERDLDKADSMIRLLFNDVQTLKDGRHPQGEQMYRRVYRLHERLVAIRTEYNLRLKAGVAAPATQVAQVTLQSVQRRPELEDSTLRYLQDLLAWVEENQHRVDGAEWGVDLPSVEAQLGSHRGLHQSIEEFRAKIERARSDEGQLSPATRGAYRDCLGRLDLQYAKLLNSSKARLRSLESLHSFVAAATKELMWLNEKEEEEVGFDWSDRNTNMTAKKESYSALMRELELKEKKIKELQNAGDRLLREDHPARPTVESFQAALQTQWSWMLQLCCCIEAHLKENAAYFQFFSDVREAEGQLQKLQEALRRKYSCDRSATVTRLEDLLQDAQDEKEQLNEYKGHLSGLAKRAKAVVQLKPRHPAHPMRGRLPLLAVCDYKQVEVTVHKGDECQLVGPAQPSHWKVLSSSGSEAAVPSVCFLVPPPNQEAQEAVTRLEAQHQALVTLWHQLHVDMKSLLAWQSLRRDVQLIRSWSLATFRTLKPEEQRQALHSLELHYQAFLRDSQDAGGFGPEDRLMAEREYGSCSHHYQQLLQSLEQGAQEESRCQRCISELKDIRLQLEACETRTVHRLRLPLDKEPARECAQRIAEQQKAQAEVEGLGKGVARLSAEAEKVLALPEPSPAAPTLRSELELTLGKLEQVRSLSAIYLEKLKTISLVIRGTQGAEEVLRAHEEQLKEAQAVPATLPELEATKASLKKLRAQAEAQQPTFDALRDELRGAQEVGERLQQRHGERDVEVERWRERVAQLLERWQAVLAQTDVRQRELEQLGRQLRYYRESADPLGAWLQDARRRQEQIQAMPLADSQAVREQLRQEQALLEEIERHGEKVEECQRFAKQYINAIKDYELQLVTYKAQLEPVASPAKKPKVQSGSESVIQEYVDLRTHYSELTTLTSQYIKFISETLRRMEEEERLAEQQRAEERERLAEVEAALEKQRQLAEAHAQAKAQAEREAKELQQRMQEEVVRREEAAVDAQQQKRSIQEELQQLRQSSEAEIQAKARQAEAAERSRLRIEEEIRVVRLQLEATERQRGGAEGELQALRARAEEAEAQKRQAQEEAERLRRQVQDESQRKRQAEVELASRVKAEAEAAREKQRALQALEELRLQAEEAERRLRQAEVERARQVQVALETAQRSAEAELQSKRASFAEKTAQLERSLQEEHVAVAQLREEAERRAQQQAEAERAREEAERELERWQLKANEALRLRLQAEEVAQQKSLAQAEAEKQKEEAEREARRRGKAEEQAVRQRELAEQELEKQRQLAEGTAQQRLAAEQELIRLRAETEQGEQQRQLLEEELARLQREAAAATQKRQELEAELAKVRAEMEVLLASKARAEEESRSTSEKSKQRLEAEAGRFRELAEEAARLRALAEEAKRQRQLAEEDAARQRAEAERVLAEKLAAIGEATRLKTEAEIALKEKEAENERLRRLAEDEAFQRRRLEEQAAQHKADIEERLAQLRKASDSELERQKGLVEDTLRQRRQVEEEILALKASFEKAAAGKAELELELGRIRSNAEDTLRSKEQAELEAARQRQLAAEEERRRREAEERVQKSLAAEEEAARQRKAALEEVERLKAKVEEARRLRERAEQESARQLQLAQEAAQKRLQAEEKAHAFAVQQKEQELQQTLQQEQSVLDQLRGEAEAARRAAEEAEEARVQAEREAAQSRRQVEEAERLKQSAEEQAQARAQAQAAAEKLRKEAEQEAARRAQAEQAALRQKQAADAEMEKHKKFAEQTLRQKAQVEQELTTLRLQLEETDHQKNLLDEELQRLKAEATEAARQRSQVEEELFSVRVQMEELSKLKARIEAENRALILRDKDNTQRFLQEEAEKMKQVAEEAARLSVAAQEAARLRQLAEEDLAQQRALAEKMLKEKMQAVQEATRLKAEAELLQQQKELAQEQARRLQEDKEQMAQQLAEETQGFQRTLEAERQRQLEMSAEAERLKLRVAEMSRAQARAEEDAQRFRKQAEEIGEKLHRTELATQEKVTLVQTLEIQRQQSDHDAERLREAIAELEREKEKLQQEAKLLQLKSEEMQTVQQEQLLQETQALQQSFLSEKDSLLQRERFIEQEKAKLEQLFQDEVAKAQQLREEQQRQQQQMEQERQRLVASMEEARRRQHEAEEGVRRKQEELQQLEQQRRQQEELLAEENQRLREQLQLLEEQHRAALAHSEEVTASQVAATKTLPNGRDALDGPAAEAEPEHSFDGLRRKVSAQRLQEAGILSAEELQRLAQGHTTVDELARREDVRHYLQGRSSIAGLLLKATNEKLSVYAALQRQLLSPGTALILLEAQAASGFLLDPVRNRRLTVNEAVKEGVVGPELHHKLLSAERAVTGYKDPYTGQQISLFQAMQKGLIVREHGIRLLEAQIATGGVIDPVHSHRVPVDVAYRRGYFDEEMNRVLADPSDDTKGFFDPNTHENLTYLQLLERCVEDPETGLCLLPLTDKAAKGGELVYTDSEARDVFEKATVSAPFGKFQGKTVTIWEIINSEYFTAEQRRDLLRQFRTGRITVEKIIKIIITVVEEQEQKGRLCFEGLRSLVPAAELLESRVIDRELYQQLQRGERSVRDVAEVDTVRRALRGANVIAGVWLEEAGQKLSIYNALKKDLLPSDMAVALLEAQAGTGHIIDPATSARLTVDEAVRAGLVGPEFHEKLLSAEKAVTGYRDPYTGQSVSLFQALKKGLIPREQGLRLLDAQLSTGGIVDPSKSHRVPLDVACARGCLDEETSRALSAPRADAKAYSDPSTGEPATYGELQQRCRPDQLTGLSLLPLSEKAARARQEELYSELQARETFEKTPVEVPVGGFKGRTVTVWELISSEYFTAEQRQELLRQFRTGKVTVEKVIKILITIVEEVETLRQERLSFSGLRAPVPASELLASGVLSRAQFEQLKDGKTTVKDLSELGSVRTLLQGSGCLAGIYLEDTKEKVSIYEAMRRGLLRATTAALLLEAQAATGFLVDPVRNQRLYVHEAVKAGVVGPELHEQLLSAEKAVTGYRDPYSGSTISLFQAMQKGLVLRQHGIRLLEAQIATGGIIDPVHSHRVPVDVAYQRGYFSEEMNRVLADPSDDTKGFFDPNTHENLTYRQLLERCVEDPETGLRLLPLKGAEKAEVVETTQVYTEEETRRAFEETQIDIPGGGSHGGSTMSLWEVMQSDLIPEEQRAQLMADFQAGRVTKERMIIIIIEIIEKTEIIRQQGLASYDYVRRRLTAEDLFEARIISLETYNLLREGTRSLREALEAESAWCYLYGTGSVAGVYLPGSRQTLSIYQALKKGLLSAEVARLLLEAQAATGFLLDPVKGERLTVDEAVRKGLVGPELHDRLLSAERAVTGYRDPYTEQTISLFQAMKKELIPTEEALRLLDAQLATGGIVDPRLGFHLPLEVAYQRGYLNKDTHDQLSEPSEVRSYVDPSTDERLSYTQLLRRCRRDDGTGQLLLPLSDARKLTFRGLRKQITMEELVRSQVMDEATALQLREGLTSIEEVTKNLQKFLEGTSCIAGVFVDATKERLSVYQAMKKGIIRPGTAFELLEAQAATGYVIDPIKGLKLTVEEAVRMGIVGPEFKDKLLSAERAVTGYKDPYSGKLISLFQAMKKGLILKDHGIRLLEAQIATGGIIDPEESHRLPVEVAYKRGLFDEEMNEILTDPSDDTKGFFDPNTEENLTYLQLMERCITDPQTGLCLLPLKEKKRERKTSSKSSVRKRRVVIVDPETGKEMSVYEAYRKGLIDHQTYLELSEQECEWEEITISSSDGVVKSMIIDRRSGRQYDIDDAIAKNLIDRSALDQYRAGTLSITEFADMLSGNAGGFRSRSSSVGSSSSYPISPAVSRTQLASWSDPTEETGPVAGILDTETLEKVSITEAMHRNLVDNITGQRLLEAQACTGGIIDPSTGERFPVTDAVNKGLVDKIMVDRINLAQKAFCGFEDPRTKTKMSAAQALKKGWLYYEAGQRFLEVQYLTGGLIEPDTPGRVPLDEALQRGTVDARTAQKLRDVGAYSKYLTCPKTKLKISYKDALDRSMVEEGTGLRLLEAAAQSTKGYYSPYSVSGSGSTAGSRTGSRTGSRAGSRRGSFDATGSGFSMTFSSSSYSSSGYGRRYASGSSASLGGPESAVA
Chain of UniProt P20645 (P20645 whole entry): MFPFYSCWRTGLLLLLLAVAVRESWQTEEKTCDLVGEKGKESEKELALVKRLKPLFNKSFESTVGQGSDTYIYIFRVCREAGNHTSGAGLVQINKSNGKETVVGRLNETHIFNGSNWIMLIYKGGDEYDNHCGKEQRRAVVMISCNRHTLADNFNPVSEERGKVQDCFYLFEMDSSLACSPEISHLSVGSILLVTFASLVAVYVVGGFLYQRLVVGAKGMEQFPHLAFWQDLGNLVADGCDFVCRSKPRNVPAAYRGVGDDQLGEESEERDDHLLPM
Chain of UniProt P69905 (P69905 whole entry): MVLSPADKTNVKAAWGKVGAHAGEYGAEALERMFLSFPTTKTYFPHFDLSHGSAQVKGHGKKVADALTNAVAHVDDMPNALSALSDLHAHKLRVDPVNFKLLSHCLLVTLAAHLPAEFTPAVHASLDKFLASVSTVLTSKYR

Compound in the test: C#CCNC(=O)CCSSCCC(=O)NCCc1ccc(C=O)c(C=O)c1
The test is described as follows: lysine labeling ratio R10:1 (500 µM / 50 µM probe), SILAC-ABPP in living cells; higher = lower intrinsic lysine reactivity toward the probe, active = 2 or less. The note with it: HeLa; probe concentrations 500 vs 50 µM. As to the method: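 Living HeLa cells (SILAC light/heavy) in PBS at room temperature were labeled with 50 µM versus 500 µM of the lysine-reactive, reductant-cleavable probe OPA-S-S-alkyne (SILAC labeling time not stated). Probe-modified peptides were CuAAC-biotinylated, captured on neutravidin and eluted with DTT/IAA, then quantified by LC-MS/MS. R = median peptide ratio per lysine (500/50 µM), combined over 3 forward and 3 reverse SILAC replicates. Ratios are capped at 20; R < 2 = hyper-reactive.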
As for “CACNA2D1 (lysine site: K634) (UniProt P54289)”, the “lysine labeling ratio R10:1” value was 3.07. “MCAM (lysine site: K182) (UniProt P43121)”: the “lysine labeling ratio R10:1” value was 3.4.

In the case of “SEMA4D (lysine site: K219) (UniProt Q92854)”, the “lysine labeling ratio R10:1” value was 2.27. Take “ITGA6 (lysine site: K404) (UniProt P23229)”: the “lysine labeling ratio R10:1” value is 6.64. Consider UniProt P62913 (lysine site: K154), for which the “lysine labeling ratio R10:1” value was 2.92. Consider MSN (lysine site: K64) (UniProt P26038), for which the “lysine labeling ratio R10:1” value is 1.22 (active). The same measure for “MYH9 (lysine site: K1754) (UniProt P35579)”: 3.66; for “SLC25A13 (lysine site: K408) (UniProt Q9UJS0)”: 2.67; for “FOLR1 (lysine site: K52) (UniProt P15328)”: 12.6.

On to UniProt Q9UHN6 (lysine site: K846), for which the “lysine labeling ratio R10:1” value is 1.51 (active). With “EEF2 (lysine site: K426) (UniProt P13639)”, the “lysine labeling ratio R10:1” value was 3.49. Turning to “SPTBN1 (lysine site: K932) (UniProt Q01082)”, the “lysine labeling ratio R10:1” value was 3.29.

As to “NUCB1 (lysine site: K177) (UniProt Q02818)”, the “lysine labeling ratio R10:1” value was 1.71 (active). Take “SDCBP (lysine site: K109) (UniProt O00560)”: the “lysine labeling ratio R10:1” value was 5.45. With UniProt P15941 (lysine site: K1125), the “lysine labeling ratio R10:1” value is 3. As to “M6PR (lysine site: K99) (UniProt P20645)”, the “lysine labeling ratio R10:1” value was 1.86 (active).

For “GAPDH (lysine site: K194) (UniProt P04406)”, the “lysine labeling ratio R10:1” value was 6.75. Regarding “CDH13 (lysine site: K185) (UniProt P55290)”, the “lysine labeling ratio R10:1” value was 4.74. With “PTK7 (lysine site: K636) (UniProt Q13308)”, the “lysine labeling ratio R10:1” value is 11. For “ROBO1 (lysine site: K316) (UniProt Q9Y6N7)”, the “lysine labeling ratio R10:1” value is 6.23. Regarding “VDAC1 (lysine site: K201) (UniProt P21796)”, the “lysine labeling ratio R10:1” value was 3.77.

Regarding UniProt Q15149 (lysine site: K4270), the “lysine labeling ratio R10:1” value is 0.968 (active). For the target “IARS (lysine site: K382) (UniProt P41252)”, the “lysine labeling ratio R10:1” value is 3.02. Turning to “PSMA4 (lysine site: K210) (UniProt P25789)”, the “lysine labeling ratio R10:1” value is 1.69 (active). Take “HSPD1 (lysine site: K469) (UniProt P10809)”: the “lysine labeling ratio R10:1” value is 4.7.

With UniProt Q15149 (lysine site: K1975), the “lysine labeling ratio R10:1” value is 5.68. Turning to “FAT1 (lysine site: K101) (UniProt Q14517)”, the “lysine labeling ratio R10:1” value was 2.6. “CD63 (lysine site: K110) (UniProt P08962)”: the “lysine labeling ratio R10:1” value is 5.07.

For the target “BPTF (lysine site: K609) (UniProt Q12830)”, the “lysine labeling ratio R10:1” value is 8.91.

With UniProt Q99500 (lysine site: K27), the “lysine labeling ratio R10:1” value is 1.9 (active).

For the target “EDIL3 (lysine site: K444) (UniProt O43854)”, the “lysine labeling ratio R10:1” value is 3.53.

Consider “TKT (lysine site: K353) (UniProt P29401)”, for which the “lysine labeling ratio R10:1” value was 6.

With “IARS (lysine site: K641) (UniProt P41252)”, the “lysine labeling ratio R10:1” value was 1.71 (active).

On to “ATP2A2 (lysine site: K169) (UniProt P16615)”, for which the “lysine labeling ratio R10:1” value is 7.34. Turning to “Q95604 (lysine site: K210) (UniProt P10321)”, the “lysine labeling ratio R10:1” value was 6.33.

With “MAN1B1 (lysine site: K354) (UniProt Q9UKM7)”, the “lysine labeling ratio R10:1” value was 2.81.

In the case of “FAT4 (lysine site: K1809) (UniProt Q6V0I7)”, the “lysine labeling ratio R10:1” value was 1.9 (active). As for “HBA1 (lysine site: K17) (UniProt P69905)”, the “lysine labeling ratio R10:1” value is 3.74. On to “IGSF3 (lysine site: K888) (UniProt O75054)”, for which the “lysine labeling ratio R10:1” value is 4.12. As for “PSEN1 (lysine site: K109) (UniProt P49768)”, the “lysine labeling ratio R10:1” value was 2.61.
